Test results from PubChem BioAssay (Tox21).
Records with an inconclusive call do not appear. Active and inactive are the calls of the source. Unless noted, the call rests on the fitted dose curve.

Experiments:
[1] = Nuclear factor erythroid 2-related factor 2/antioxidant responsive element (Nrf2/ARE) small molecule agonists: qHTS cell viability counter screen in human keratinocytes (AID 1919968; active means well fitted curve in the direction sought with a large enough effect in the repeat runs; an effect the other way counts as inactive or inconclusive; further: nearly all actives have a fitted effect of over 55% in size)
Procedure, shortened: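 After a 5 h attachment period, ARE-reporter keratinocytes were dosed with compounds in DMSO and then cultured 23 h at 37 C. Cell viability came from CellTiter-Fluor signal read after a further 1 h.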

[2] = Nuclear factor erythroid 2-related factor 2/antioxidant responsive element (Nrf2/ARE) small molecule agonists: luciferase reporter gene qHTS assay in human keratinocytes (AID 1919969); further: nearly all actives have a fitted effect of over 35% in size
[3] = biological target: Gonadotropin-releasing hormone receptor (Homo sapiens) (UniProt P30968); assay: Human gonadotropin-releasing hormone receptor (GnRHR) small molecule agonists, calcium flux assay in GnRHR-HEK293 cells (AID 1920063); further: nearly all actives have a fitted effect of over 35% in size
Gonadotropin-releasing hormone receptor (Homo sapiens), sequence (P30968 whole entry, looked up): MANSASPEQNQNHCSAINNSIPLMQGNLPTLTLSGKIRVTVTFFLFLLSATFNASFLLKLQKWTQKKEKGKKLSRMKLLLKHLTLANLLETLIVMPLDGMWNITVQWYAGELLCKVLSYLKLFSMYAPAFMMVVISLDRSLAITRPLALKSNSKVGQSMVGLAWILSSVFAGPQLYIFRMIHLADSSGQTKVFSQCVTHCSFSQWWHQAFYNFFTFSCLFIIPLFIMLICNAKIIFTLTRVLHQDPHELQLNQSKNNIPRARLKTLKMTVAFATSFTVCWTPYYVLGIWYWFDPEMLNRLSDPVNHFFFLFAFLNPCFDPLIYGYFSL
Procedure, shortened: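 We seeded human GnRHR-expressing HEK293 cells for 18 hours, loaded them with calcium dye for an hour at 37 C, added test compounds, and recorded fluorescence intensity kinetically for three minutes.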

[4] = biological target: KiSS-1 receptor (Homo sapiens) (UniProt Q969F8); assay: Human kisspeptin (KISS1R) small molecule agonists, calcium flux assay in KISS1R-HEK293 cells (AID 1920064; active means well fitted curve in the direction sought with a large enough effect in the repeat runs; an effect the other way counts as inactive or inconclusive)
KiSS-1 receptor (Homo sapiens), sequence (Q969F8 whole entry, looked up): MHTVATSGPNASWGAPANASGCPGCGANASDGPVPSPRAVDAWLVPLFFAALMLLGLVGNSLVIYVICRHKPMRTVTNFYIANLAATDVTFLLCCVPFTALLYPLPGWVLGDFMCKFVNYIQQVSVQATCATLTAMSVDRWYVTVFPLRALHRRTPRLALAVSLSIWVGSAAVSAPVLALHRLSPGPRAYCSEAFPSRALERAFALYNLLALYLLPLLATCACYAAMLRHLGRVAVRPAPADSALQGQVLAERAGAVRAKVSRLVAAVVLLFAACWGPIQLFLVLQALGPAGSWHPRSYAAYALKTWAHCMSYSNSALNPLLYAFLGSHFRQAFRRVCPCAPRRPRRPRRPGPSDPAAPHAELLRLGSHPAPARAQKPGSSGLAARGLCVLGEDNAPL
Procedure, shortened: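 Kinetic calcium assay, 1 s sampling over 3 min at Ex/Em 480/540, in HEK293 cells engineered with human KISS1R; compounds delivered in DMSO after 1 h dye loading.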

[5] = G protein-coupled receptor (GPCR) small molecule agonists, calcium flux assay: HEK293 wild type cell line counter screen (AID 1920065)
Procedure, shortened: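 Calcium-sensitive dye, loaded 1 h at 37 C into cells cultured 18 h, reports compound-evoked calcium release as fluorescence (Ex/Em 480/540), measured over 3 min. Agonist mode; 15-point titrations, triplicate.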

[6] = p53 small molecule agonists, cell-based qHTS assay with human liver microsomes (AID 1963577);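 further: p53 response element beta-lactamase reporter cells with liver microsomes plus NADPH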
Procedure, shortened: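 HLM-supplemented p53RE-bla reporter assay: 16 h compound exposure at 37 C, microsomes and NADPH each 0.5 mg/mL final, read by fluorescence intensity.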

[7] = p53 small molecule agonists, cell-based qHTS assay with rat liver microsomes (AID 1963578)
Procedure, shortened: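 Quantitative HTS of the Tox21 10K library: p53RE-bla cells, rat liver microsomes plus NADPH at 0.5 mg/mL final each, 16 h at 37 C, beta-lactamase fluorescence detection.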

[8] = p53 small molecule agonists, cell-based qHTS assay with human liver microsomes: qHTS cell viability counter screen (AID 1963579); further: nearly all actives have a fitted effect of over 45% in size
Procedure, shortened: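 Viability of p53RE-bla cells is measured as CellTiter-Glo luminescence following a 16 h, 37 C incubation with compound, liver microsomes from human donors and NADPH.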

[9] = p53 small molecule agonists, cell-based qHTS assay with rat liver microsomes: qHTS cell viability counter screen (AID 1963580); further: nearly all actives have a fitted effect of over 45% in size
Procedure, shortened: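 Intracellular ATP, by CellTiter-Glo luminescence, defines viability. HCT-116 p53RE-bla cells, 4,000 per well, were compound-treated in the presence of rat liver microsomes and NADPH for 16 h at 37 C.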

[10] = p53 small molecule agonists, cell-based qHTS assay: qHTS cell viability counter screen (AID 1963581); further: nearly all actives have a fitted effect of over 45% in size
Procedure, shortened: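 Following 5 h attachment, HCT-116 p53RE-bla cells took up compound for 16 h at 37 C; the reporter was read with B/G FRET substrate (2 h RT), and viability then via CellTiter-Glo ATP luminescence.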

[11] = p53 small molecule agonists, cell-based qHTS assay (AID 1963582; active means well fitted activation curve with a large enough effect in the signal ratio in the repeat runs, not every such curve was filed as active; the % refers to the signal ratio)
Procedure, shortened: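 In this cell-based concentration-response screen, a p53 response element drives beta-lactamase; cells received DMSO-borne compounds after 5 h culture and were incubated a further 16 h before FRET substrate development.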

[12] = biological target: 5-hydroxytryptamine receptor 2A (Homo sapiens) (UniProt P28223); assay: 5-hydroxytryptamine receptor 2A (HTR2A) small molecule antagonists, cell-based qHTS assay (AID 1963586); further: nearly all actives have a fitted effect of over 45% in size
5-hydroxytryptamine receptor 2A (Homo sapiens), sequence (P28223 whole entry, looked up): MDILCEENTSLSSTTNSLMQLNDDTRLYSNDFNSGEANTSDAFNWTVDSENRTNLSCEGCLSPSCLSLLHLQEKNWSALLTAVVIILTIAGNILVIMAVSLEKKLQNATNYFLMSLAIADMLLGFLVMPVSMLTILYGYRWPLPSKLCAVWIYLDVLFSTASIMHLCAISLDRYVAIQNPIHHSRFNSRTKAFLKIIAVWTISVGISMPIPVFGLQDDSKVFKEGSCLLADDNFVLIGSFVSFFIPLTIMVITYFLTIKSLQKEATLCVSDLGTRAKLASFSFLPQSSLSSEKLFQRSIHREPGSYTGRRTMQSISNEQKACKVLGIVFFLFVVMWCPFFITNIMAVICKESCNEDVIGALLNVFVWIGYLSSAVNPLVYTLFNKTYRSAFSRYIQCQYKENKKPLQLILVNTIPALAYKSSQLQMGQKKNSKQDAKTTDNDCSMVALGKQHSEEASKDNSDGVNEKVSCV
Procedure, shortened: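 Antagonist-mode intracellular calcium assay: DOI (4 nM) added after 5 min compound pre-incubation at room temperature to dye-loaded HTR2A-CHO cells. Fluorescence followed for 3 min, sampled every second.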

[13] = biological target: 5-hydroxytryptamine receptor 2A (Homo sapiens) (UniProt P28223); assay: 5-hydroxytryptamine receptor 2A (HTR2A) small molecule agonists, cell-based qHTS assay (AID 1963587); further: nearly all actives have a fitted effect of over 30% in size
Procedure, shortened: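 Kinetic calcium-flux fluorescence (2 min, 1 sec intervals) after compound addition in agonist mode. HTR2A-CHO cells were cultured 18 h, then dye-loaded 1 h at 37 C.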

[14] = biological target: Muscarinic acetylcholine receptor M1 (Homo sapiens) (UniProt P11229); assay: Cholinergic receptor muscarinic 1 (CHRM1) small molecule antagonists, cell-based qHTS assay (AID 1963588); further: nearly all actives have a fitted effect of over 40% in size
Muscarinic acetylcholine receptor M1 (Homo sapiens), sequence (P11229 whole entry, looked up): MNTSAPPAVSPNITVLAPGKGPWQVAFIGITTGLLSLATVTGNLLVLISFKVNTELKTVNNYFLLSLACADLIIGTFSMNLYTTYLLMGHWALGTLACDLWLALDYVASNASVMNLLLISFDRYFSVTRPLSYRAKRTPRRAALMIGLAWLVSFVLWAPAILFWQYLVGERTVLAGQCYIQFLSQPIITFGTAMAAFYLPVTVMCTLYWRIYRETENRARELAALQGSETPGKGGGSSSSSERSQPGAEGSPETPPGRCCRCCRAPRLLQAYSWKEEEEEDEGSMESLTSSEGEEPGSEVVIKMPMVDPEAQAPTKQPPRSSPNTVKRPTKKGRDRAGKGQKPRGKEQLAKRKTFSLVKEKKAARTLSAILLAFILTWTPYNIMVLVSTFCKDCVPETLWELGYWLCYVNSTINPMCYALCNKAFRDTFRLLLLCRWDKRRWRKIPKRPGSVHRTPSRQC
Procedure, shortened: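 CHRM1-CHO calcium-flux assay, antagonist mode. Cells were seeded 18 h, dye-loaded 1 h at 37 C and given compound for 5 min at RT, then acetylcholine was added at 50nM. FDSS fluorescence was read 3 min; 15 concentrations, three runs.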

[15] = biological target: Muscarinic acetylcholine receptor M1 (Homo sapiens) (UniProt P11229); assay: Cholinergic receptor muscarinic 1 (CHRM1) small molecule agonists, cell-based qHTS assay (AID 1963589); further: nearly all actives have a fitted effect of over 35% in size
Procedure, shortened: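 Measures agonist-induced intracellular calcium rise. Stable human CHRM1 CHO line, 1 h dye load at 37 C, compounds from DMSO, kinetic fluorescence read.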

[16] = cAMP Responsive Elements (CRE) small molecule agonists, cell-based qHTS assay (AID 1963590)
Procedure, shortened: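 A CRE-responsive beta-lactamase reporter in HEK 293T cells was used. Treatment ran 3 h at 37 C; detection used LiveBLAzer B/G FRET substrate for 2 h at room temperature.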

[17] = cAMP Responsive Elements (CRE) small molecule antagonists, cell-based qHTS assay (AID 1963591; active means well fitted inhibition curve with a large enough effect in the signal ratio in the repeat runs, not every such curve was filed as active; the % refers to the signal ratio)
Procedure, shortened: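 HEK293T cells carrying a CRE-driven beta-lactamase reporter receive compound and NKH477 (0.25 uM final) for 3 h. Fluorescence from LiveBLAzer B/G FRET substrate is read after 2 h at room temperature.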

[18] = biological target: Beta-2 adrenergic receptor (Homo sapiens) (UniProt P07550); assay: Adrenergic beta2 receptor (ADRB2) small molecule antagonists, cell-based qHTS assay (AID 1963592); further: series mostly up to about 92 µM; nearly all actives have a fitted effect of over 50% in size
Beta-2 adrenergic receptor (Homo sapiens), sequence (P07550 whole entry, looked up): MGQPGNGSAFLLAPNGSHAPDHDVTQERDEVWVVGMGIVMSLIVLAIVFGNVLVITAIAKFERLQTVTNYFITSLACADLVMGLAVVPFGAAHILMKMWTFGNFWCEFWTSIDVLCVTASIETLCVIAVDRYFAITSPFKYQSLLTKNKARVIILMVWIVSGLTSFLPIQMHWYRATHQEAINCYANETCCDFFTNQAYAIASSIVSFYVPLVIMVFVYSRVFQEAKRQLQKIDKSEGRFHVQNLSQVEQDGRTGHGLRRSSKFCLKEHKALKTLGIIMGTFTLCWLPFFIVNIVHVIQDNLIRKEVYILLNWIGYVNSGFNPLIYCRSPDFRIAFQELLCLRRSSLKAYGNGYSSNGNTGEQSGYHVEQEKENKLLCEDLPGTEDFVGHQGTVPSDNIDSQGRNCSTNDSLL
Procedure, shortened: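 Cells (CHO, stable ADRB2 overexpression) incubated 18-20hr at 37C; compounds added from DMSO; agonist mix (1nM isoproterenol, 100uM IBMX, 25uM Ro-20-1724) added; 0.5hr RT; d2-cAMP and anti-cAMP-cryptate added; 1hr RT; 665/615 nm read.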

[19] = biological target: Beta-2 adrenergic receptor (Homo sapiens) (UniProt P07550); assay: Adrenergic beta2 receptor (ADRB2) small molecule agonists, cell-based qHTS assay (AID 1963593);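 further: CHO cells stably overexpressing human ADRB2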
Procedure, shortened: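 CHO cells stably over-expressing ADRB2 were plated overnight at 37C, then dosed with compounds plus a stimulation mix containing 100uM IBMX and 25uM Ro-20-1724 for 0.5hr at room temperature. cAMP was measured by HTRF competition, 1hr.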

[20] = biological target: D(2) dopamine receptor (Homo sapiens) (UniProt P14416); assay: Dopamine D2 receptor (DRD2) small molecule agonists, cell-based qHTS assay (AID 1963594); further: nearly all actives have a fitted effect of over 35% in size
D(2) dopamine receptor (Homo sapiens), sequence (P14416 whole entry, looked up): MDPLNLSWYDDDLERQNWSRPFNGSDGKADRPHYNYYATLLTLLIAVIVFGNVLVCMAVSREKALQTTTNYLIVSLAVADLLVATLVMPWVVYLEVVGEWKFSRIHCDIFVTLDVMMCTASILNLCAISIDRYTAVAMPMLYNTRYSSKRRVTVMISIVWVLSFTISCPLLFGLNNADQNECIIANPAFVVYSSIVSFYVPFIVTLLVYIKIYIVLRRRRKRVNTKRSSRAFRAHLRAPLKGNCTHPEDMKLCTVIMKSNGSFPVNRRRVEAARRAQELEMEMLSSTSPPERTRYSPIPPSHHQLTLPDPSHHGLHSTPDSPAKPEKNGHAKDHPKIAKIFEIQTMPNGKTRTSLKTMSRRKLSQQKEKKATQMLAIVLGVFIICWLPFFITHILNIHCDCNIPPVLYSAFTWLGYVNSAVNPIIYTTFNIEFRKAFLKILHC
Procedure, shortened: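 cAMP accumulation in DRD2-HEK293 cells measured by HTRF after 1 h detection; compounds added 10 min before NKH477 (200nM […]) forskolin-analogue stimulation, 30 min at room temperature, with Ro20-1724 present at 0.1 mM final.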
On the % scale 0 is the no-effect control and ±100 the full control effect.

CC(=O)N[C@H]1[C@H]([C@H](O)[C@H](O)CO)OC(C(=O)O)=C[C@@H]1N=C(N)N
inactive: Potency [1] | Potency [2] | Potency [3] | Potency [4] | Potency [5] | Potency [6] | Potency [7] | Potency [8] | Potency [9] | Potency [10] | Potency [11] | Potency [12] | Potency [13] | Potency [14] | Potency [15] | Potency [16] | Potency [17] | Potency [18] | Potency [19] | Potency [20]

CN(C)c1cc(NC(=O)CNC(C)(C)C)c(O)c2c1C[C@H]1C[C@H]3[C@H](N(C)C)C(=O)C(C(N)=O)=C(O)[C@@]3(O)C(=O)C1=C2O
inactive: Potency [1] | Potency [2] | Potency [3] | Potency [4] | Potency [5] | Potency [6] | Potency [7] | Potency [8] | Potency [9] | Potency [10] | Potency [11] | Potency [12] | Potency [13] | Potency [14] | Potency [15] | Potency [16] | Potency [17] | Potency [18] | Potency [19] | Potency [20]

NC[C@H]1O[C@H](O[C@H]2[C@H](O)[C@@H](O[C@H]3O[C@H](CO)[C@@H](O)[C@H](N)[C@H]3O)[C@H](N)C[C@@H]2N)[C@H](N)[C@@H](O)[C@@H]1O
inactive: activity change, negative = cytotoxicity [1] -0.0182% [at 19 µM] | activity, positive = activation [2] 2.7% [at 19 µM] | activity change [3] 5.96% [at 11.8 µM, active compounds read high] | activation [4] -0.341% [at 15.8 µM] | activation [5] -0.87% [at 11.8 µM] | activation [6] -1.52% [at 13.5 µM] | activation [7] -0.665% [at 13.6 µM] | activity change, negative = cytotoxicity [8] -3.3% [at 13.5 µM] | activity change, negative = cytotoxicity [9] 3.53% [at 13.5 µM] | activity change, negative = cytotoxicity [10] -25.6% [at 13.5 µM] | activation [11] 0.52% [at 13.5 µM] | activity, negative = inhibition [12] 6.4% [at 12.7 µM] | activation [13] -0.88% [at 15.9 µM] | activity, negative = inhibition [14] 7.06% [at 12.6 µM] | activation [15] -0.129% [at 15.8 µM] | activation [16] 0.862% [at 19 µM] | activity change, negative = inhibition [17] 0.145% [at 18.9 µM] | activity change, negative = inhibition [18] 5.76% [at 19 µM] | activation [19] 1.3% [at 19 µM] | activation [20] -0.355% [at 19 µM]

FC(F)(F)C(F)(F)C(F)(F)C(F)(F)C(F)(F)C(F)(F)CCI
inactive: Potency [1] | Potency [2] | Potency [3] | Potency [4] | Potency [5] | Potency [6] | Potency [7] | Potency [8] | Potency [9] | Potency [10] | Potency [11] | Potency [12] | Potency [13] | Potency [14] | Potency [15] | Potency [16] | Potency [17] | Potency [18] | Potency [19] | Potency [20]

C=C(C)C(=O)OCCOP(=O)(O)O
inactive: Potency [1] | Potency [2] | Potency [3] | Potency [4] | Potency [5] | Potency [6] | Potency [7] | Potency [8] | Potency [9] | Potency [10] | Potency [11] | Potency [12] | Potency [13] | Potency [14] | Potency [15] | Potency [16] | Potency [17] | Potency [18] | Potency [19] | Potency [20]

NC(=O)Nc1ccc(Cl)cc1
inactive: Potency [1] | Potency [2] | Potency [3] | Potency [4] | Potency [5] | Potency [6] | Potency [7] | Potency [8] | Potency [9] | Potency [10] | Potency [11] | Potency [12] | Potency [13] | Potency [14] | Potency [15] | Potency [16] | Potency [17] | Potency [18] | Potency [19] | Potency [20]
